Source: PMC5540273 (PLoS ONE, 2017)

Legend:
Conditions in all cases: concentration: 1 μM, replicates: in singlicate; n = 1
[1] = system: STK16
[2] = system: STK33
[3] = system: STK35
[4] = system: STK36
[5] = system: STK39
[6] = system: SYK
[7] = system: SgK110
[8] = system: T1, TAK1
T1 construct: gene MAP3K7

[9] = system: TAOK1
[10] = system: TAOK2
[11] = system: TAOK3
[12] = system: TBK1
[13] = system: TEC
[14] = system: TESK1
[15] = system: TGFBR1
[16] = system: TGFBR2
[17] = system: TIE1
[18] = system: T2, TIE2
T2 construct: gene TEK

[19] = system: TLK1
[20] = system: TLK2
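Also: KINOMEscan kinase panel screen.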

| SMILES | %Inh [1] [%] | %Inh [2] [%] | %Inh [3] [%] | %Inh [4] [%] | %Inh [5] [%] | %Inh [6] [%] | %Inh [7] [%] | %Inh [8] [%] | %Inh [9] [%] | %Inh [10] [%] | %Inh [11] [%] | %Inh [12] [%] | %Inh [13] [%] | %Inh [14] [%] | %Inh [15] [%] | %Inh [16] [%] | %Inh [17] [%] | %Inh [18] [%] | %Inh [19] [%] | %Inh [20] [%] |
| --- | --- | --- | --- | --- | --- | --- | --- | --- | --- | --- | --- | --- | --- | --- | --- | --- | --- | --- | --- | --- |
| Cc1ccc(C(=O)Nc2ccc(Nc3ccnc4cc(-c5ccccn5)ccc34)cc2O)cc1.Cl [GW440146] | 22 | 0 | 0 | 0 | 0 | 21 | 0 | 0 | 0 | 0 | 0 | 0 | 13 | 13 | 3 | 26 | 19 | 0 | 0 | 0 |
| COc1ccc(Nc2nccc(NCCNC(=O)Nc3ccccc3F)n2)cc1 [GSK1379901] | 18 | 0 | 0 | 0 | 10 | 32 | 0 | 0 | 0 | 0 | 0 | 21 | 12 | 44 | 3 | 0 | 0 | 0 | 0 | 0 |
| Cc1c(O)cccc1Nc1ccnc2ccc(C(F)(F)F)cc12.Cl [GW466413] | 0 | 0 | 0 | 0 | 3 | 0 | 0 | 0 | 0 | 0 | 0 | 0 | 0 | 10 | 2 | 8 | 12 | 0 | 14 | 0 |
| O=C(O)COc1ncnc2cc(-c3ccc4[nH]ncc4c3)sc12 | 12 | 0 | 0 | 0 | 0 | 0 | 0 | 28 | 0 | 0 | 0 | 11 | 0 | 13 | 10 | 18 | 24 | 21 | 22 | 0 |
| Cc1nnc(-c2ccc3occ(-c4ccc(S(C)=O)cc4)c3c2)[nH]1 (centres unmarked) | 11 | 0 | 22 | 3 | 0 | 0 | 0 | 7 | 0 | 0 | 0 | 0 | 13 | 2 | 10 | 0 | 0 | 5 | 14 | 0 |
| Nc1nc(-c2nccs2)c(-c2ccnc3ccccc23)s1 [GW693542] | 32 | 0 | 0 | 0 | 10 | 24 | 13 | 0 | 0 | 0 | 0 | 5 | 16 | 26 | 27 | 55 | 26 | 0 | 0 | 0 |
| CCCc1ccc(S(=O)(=O)NC2CCN(c3ccnc(Nc4ccc(F)cc4)n3)C2)cc1 (centres unmarked) [GSK1379715] | 6 | 0 | 0 | 0 | 13 | 0 | 34 | 0 | 0 | 0 | 0 | 0 | 0 | 74 | 0 | 0 | 0 | 0 | 0 | 0 |
| COc1ccc(C2=C(Nc3cccc(C(=O)O)c3)C(=O)NC2=O)cc1 [SB-390765] | 10 | 0 | 13 | 22 | 0 | 25 | 0 | 21 | 28 | 28 | 23 | 11 | 10 | 12 | 1 | 0 | 7 | 21 | 1 | 0 |
| CC(C)(C)c1ccc(C(=O)Nc2cn3cc(Cl)ccc3n2)cc1 | 0 | 0 | 0 | 0 | 0 | 17 | 0 | 0 | 0 | 10 | 0 | 0 | 0 | 0 | 0 | 0 | 0 | 13 | 23 | 0 |
| COC(=O)c1c(-c2ccccc2)c2cc(C(=O)O)ccc2c(=O)n1Cc1ccccc1 | 22 | 0 | 0 | 5 | 0 | 0 | 14 | 0 | 14 | 20 | 0 | 6 | 0 | 0 | 21 | 8 | 0 | 18 | 10 | 0 |
